This passage reports Potency and activity change, negative = cytotoxic results from PubChem BioAssay (Tox21).

Inconclusive results are not listed. Entries that show only a call come without a potency. The source made the active and inactive calls. Calls come from the whole dose curve; as a rule, active = well fitted cell-killing curve with a large enough effect in the repeat runs; inconclusive = weak or mixed curves; inactive = flat fitted curve, though single readings scatter.

A short description of the assay: qHTS RealTime-Glo MT Cell Viability Assay in HepG2 cells - 16 hour (AID 1224885). Note: nearly all actives have a fitted effect of over 50% in size. The conditions noted are these: RealTime-Glo luminescence; series mostly up to 76.8 µM. The method, boiled down:
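HepG2 suspension premixed with RealTime-Glo reagents is plated at 600 cells per well and left 5 h at 37 C/5% CO2. Compounds in DMSO then go in, and bioluminescence reflecting viable cell number is recorded over 40 h.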
On the technique in general: qHTS replaces the single test concentration by a dilution series.
For the compound `C[Si](Cl)(c1ccccc1)c1ccccc1`, the Potency result was “inactive”. With `Cl[Si](Cl)(c1ccccc1)c1ccccc1`, the Potency result is “inactive”. Still for that read-out and setting: with `CC1(C)CCC[C@]2(C)[C@H]3CCO[C@]3(C)CC[C@@H]12` the entry was “inactive”. On the same count and under the same terms, with `COc1ccc(NC(=O)CC(C)=O)cc1` the entry was “inactive”. The same measure, in the same setting: then `O=C(c1ccc(O)c(O)c1)c1ccc(O)cc1O`, with “inactive”; and `CC(N=C(NC#N)Nc1ccncc1)C(C)(C)C` (configuration not stated), with “inactive”. In the case of `O=C(/C=C/c1ccccc1)OC/C=C/c1ccccc1`, the Potency entry was “inactive”. Turning to `CC[C@H](C)COC(=O)/C=C/c1ccc(N=Cc2ccc(OC)cc2)cc1`, the Potency entry was “inactive”.

In the case of `Sc1nc2ccccc2s1`, the Potency result was “inactive”. In the case of `O=C(O)CN(CCN(CC(=O)O)CC(=O)O)CC(=O)O`, the activity change, negative = cytotoxic was -5.14% [at 2.72 µM] (inactive).

Take `O=c1[nH]c(=O)n([C@H]2C[C@H](O)[C@@H](CO)O2)cc1F`: the Potency entry is “inactive”. On to `Cc1cc(=O)oc2cc(O)cc(O)c12`, for which the Potency result is “inactive”.
